Source: PubChem
The list is not random: actives were taken first. Their share in the collection is about 4.1%.
hcDAF12 agonist: H. contortus DAF-12 activation, primary screen; 1.4% of 370,000 active; HEK293 hcDAF-12 lit1-tk-luc reporter, luminescence; 0% DMSO, 100% Δ7-dafachronic acid; activation, % at 6.8 µM;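 active means activation above the mean of all tested compounds plus 3 SD, cut at about 5.5% in these data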
DAX1 inh-1: inhibitors of human orphan nuclear receptor DAX1 (NR0B1) | 0.99% of 340,000 active | inhibition, % at 6.75 µM | HEK293 Gal4-DAX1 luciferase reporter, luminescence | AID 504766 | P51843;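 active means inhibition above the mean over all tested compounds plus 3 SD, cut at about 4.2% in these data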;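 further: inhibition shows as a rise in luminescence from relieved DAX1 repression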
hgDAF12 agonist: hgDAF-12 agonism, primary luciferase screen. HEK293 GAL4-hgDAF12 UAS-luciferase reporter, agonist luminescence; normalized to butyrate control. activation, % at 6.8 µM. 1.8% of 370,000 active;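 active means activation above a cutoff set at the mean of all screened compounds plus 3 SD, cut at about 10% in these data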
ssDAF-12 act: S. stercoralis DAF-12 activation, primary screen; HEK293 ssDAF-12/GRIP1 lit1-tk-luc reporter, luminescence; % of 3 µM dafachronic acid response; activation, % at 6.8 µM; 1% of 370,000 active; AID 652126;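 active means activation above the mean over all tested compounds plus 3 SD, cut at about 0.9% in these data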
DAX1 inh-2: DAX1 (NR0B1) inhibition, primary screen; HEK293T StAR-luciferase reporter, SF-1/DAX-1 repression relief; inhibition, % at 6.8 µM; 1.1% of 370,000 active;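 active means inhibition above the mean over all tested compounds plus 3 SD, cut at about 3.6% in these data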;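 further: higher inhibition means more luminescence from relief of DAX-1 repression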
LXR ag: activates human LXR-beta, counter-screen for hcDAF-12 agonists. activation, % at 6.8 µM. 3,400 tested, under 10 active. HEK293 Gal4-LXR tk-luc reporter, luminescence, 24 h; normalized: DMSO 0%, positive control 100%. shares compounds with hcDAF12 agonist;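 active means mean percent activation of the reporter above a cutoff set as the average over tested compounds plus their standard deviation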
Target sequence (P55055 whole entry, looked up, the tested form may be a part): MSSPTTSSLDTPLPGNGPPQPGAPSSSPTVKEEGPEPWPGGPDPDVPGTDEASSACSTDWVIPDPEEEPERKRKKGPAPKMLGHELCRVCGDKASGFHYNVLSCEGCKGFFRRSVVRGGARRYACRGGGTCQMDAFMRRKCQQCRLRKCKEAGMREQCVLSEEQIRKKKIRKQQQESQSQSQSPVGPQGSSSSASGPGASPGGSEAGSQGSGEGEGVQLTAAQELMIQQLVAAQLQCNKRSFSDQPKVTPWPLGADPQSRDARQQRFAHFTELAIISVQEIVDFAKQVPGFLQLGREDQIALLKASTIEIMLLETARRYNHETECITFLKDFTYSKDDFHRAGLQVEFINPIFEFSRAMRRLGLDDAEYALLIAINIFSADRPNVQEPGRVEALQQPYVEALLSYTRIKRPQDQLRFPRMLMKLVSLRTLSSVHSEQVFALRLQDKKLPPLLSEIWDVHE
hcDAF12 conf: hcDAF-12 agonism, confirmation assay. shares compounds with hcDAF12 agonist. HEK293 hcDAF-12 lit1-tk-luc reporter, luminescence; % of Δ7-dafachronic acid response. activation, % at 6.8 µM. 61% of 3,400 active. AID 743032;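 active means mean activation across triplicate tests above the threshold derived from the earlier primary screen, cut at about 5.5% in these data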
Large screens that a line does not name were inactive (follow-up assays come after a bar, where shown).

COCCCN1C(=O)[C@H](CC(=O)NCc2cccs2)[C@]2(C(=O)OC)CCCCC=C12	none (no result: DAX1 inh-1)
CN1C(=O)C2(N=c3ccccc3=N2)c2ccccc21	none (no result: hcDAF12 agonist, hgDAF12 agonist, ssDAF-12 act, DAX1 inh-2)
CNc1ccccc(-c2ccc3ccccc3n2)c1=O	hcDAF12 agonist 7.0 | LXR ag inactive | hcDAF12 conf 7.2
Cc1ccccc1C(=O)O/N=C(\N)c1ccccc1	hcDAF12 agonist 10.4, ssDAF-12 act 0.9 | LXR ag inactive | hcDAF12 conf 25.1
O=c1[nH]c(=O)n([C@H]2C[C@H](O)[C@@H](CO)O2)cc1F	none
COc1ccc2c(c1)C1=NN(/C(C)=C/C(C)=O)C(c3ccc(F)cc3)C1CC2 (centres undefined)	hcDAF12 agonist 9.5, ssDAF-12 act 1.3 | LXR ag inactive | hcDAF12 conf 5.7
O=C(Nc1nnc(-c2ccccc2Cl)o1)c1nc2ccccc2s1	hcDAF12 agonist 8.8, ssDAF-12 act 1.2 | LXR ag inactive | hcDAF12 conf inactive
Cc1cc(C)cc(NC(=O)OC2CCC23CCCCC3)c1 (centres undefined)	none (no result: DAX1 inh-1)
CCCc1nc2c3ccccc3ccn2c1Cc1cccc(Cl)c1	hcDAF12 agonist 6.7, hgDAF12 agonist 12.3 (no result: DAX1 inh-1) | LXR ag inactive | hcDAF12 conf 7.1
O=C(/C=C\c1ccccc1OC(=O)c1ccccc1F)c1cc2ccccc2o1	hcDAF12 agonist 7.3, DAX1 inh-1 5.3 | LXR ag inactive | hcDAF12 conf 5.9
Cc1c(/C=C2\NC(=O)NC2=O)c2ccccc2n1C	none
COC(=O)c1ccc(S(=O)(=O)N2CCC(NC(=O)Cc3ccccc3)CC2)cc1	none (no result: DAX1 inh-1)
O=C(Nc1ccc(Cl)cc1)Nc1ccccc1C(=O)N1CCCC1	none (no result: DAX1 inh-1)
Cc1ccc(-c2nc3cc(Cl)ccc3o2)cc1	hcDAF12 agonist 8.2, ssDAF-12 act 0.9 | LXR ag inactive | hcDAF12 conf 16.1
Fc1cccc(Cc2c(C3CCCCC3)nc3c4ccccc4ccn23)c1	hcDAF12 agonist 8.6 (no result: DAX1 inh-1) | LXR ag inactive | hcDAF12 conf inactive
CCCN1CCN(C(=S)Nc2ccc([N+](=O)[O-])cc2)CC1	hcDAF12 agonist 9.1 | LXR ag inactive | hcDAF12 conf inactive
Fc1ccc(-c2csc(-c3cccnc3)n2)cc1F	none
NC(=O)c1ccccc1N/C=C/C(=O)c1ccc(Cl)cc1	hcDAF12 agonist 6.7 | LXR ag inactive | hcDAF12 conf inactive
CCOC(=O)c1cc2ccc3ccccc3c2s1	hcDAF12 agonist 7.2, hgDAF12 agonist 10.8, ssDAF-12 act 1.3 | LXR ag inactive | hcDAF12 conf 11.4
Cc1c(C(=O)NC2CCN(Cc3ccccc3)C2)oc2c(Cl)cccc12 (centres undefined)	hcDAF12 agonist 7.0 | LXR ag inactive | hcDAF12 conf inactive
COc1ccc(C2CC(c3cccs3)=Nc3ccccc3S2)cc1 (centres undefined)	hcDAF12 agonist 8.6 | LXR ag inactive | hcDAF12 conf inactive
Cc1cc(NC(=O)c2ccccc2Cl)no1	none
CCC1CCCCN1C(=O)CCCc1ccccc1 (centres undefined)	none
CCC(C)[C@H](NC(=O)N1CC(=O)Nc2ccccc21)C(=O)N[C@H](Cc1c[nH]c2ccccc12)C(=O)O (some centres undefined)	hcDAF12 agonist 8.0 | LXR ag inactive | hcDAF12 conf inactive
Cc1cc(C(=O)Nc2ccccc2)c2ccccc2n1	none
COc1ccc(Cc2c(-c3ccc(C)cc3)nc3c4ccccc4ccn23)c(C)c1	none (no result: DAX1 inh-1)
Cc1cccc(C(=O)NNC(=O)/C=C/C(=O)O)c1	hcDAF12 agonist 8.6 | LXR ag inactive | hcDAF12 conf inactive
O=C(OCc1nc2ccccc2s1)c1cccc(S(=O)(=O)N2CCOCC2)c1	hcDAF12 agonist 7.7 | LXR ag inactive | hcDAF12 conf 9.2
C=CCc1ccccc1OCC(O)CNC1CCCC1 (centres undefined)	hcDAF12 agonist 7.2 | LXR ag inactive | hcDAF12 conf inactive
Cc1c(NS(=O)(=O)c2ccc(Cl)c(C(=O)OCC(=O)NCc3ccco3)c2)c(=O)n(-c2ccccc2)n1C	none
Cc1csc(NC(=O)c2cccnc2Cl)n1	hcDAF12 agonist 8.7, ssDAF-12 act 1.1 | LXR ag inactive | hcDAF12 conf 10.9
